Here are results for four compounds from ChEMBL document CHEMBL4513140, “CO-ADD screening of Lancaster University (UK) compounds” (2021).

One experiment concerns Klebsiella pneumoniae. The conditions noted are these: Concentration 32 ug.mL-1; ASSAY_TEST Inhibition of Bacterial Growth; detection method Absorption (OD600); MEDIA CAMHB; plate type 384well; NBS; CORNING #3640; time 18 hr.
The next experiment has as its system Candida albicans. The conditions noted are these: 32 ug/mL.
The test system of the next experiment is Cryptococcus neoformans. The following applies: Concentration 32 ug.mL-1; ASSAY_TEST Inhibition of Fungal Growth; detection method Resazurin; Absorption (OD600-OD570); plate type 384well; NBS; CORNING #3640. In general terms: Alamar Blue is a resazurin reagent that responds to reducing activity.

Potency and affinity values are given separately.

Take `CC(=O)c1cc(C(C)=O)cc(C(C)=O)c1`: the Inhibition in the experiment on Klebsiella pneumoniae is 7.55%; in the experiment on Candida albicans, 2.92%; with Cryptococcus neoformans, -57.45%.

Turning to `CC(=NN)c1cc(/C(C)=N/N)cc(/C(C)=N/N)c1`, the Inhibition is 4.02% in the experiment on Klebsiella pneumoniae, 5.62% in the experiment on Candida albicans and -41.95% with Cryptococcus neoformans.

`c1ccc2nc3c4cccnc4c4ncccc4c3nc2c1`: the Inhibition was 2.4% in the experiment with Klebsiella pneumoniae, 9.1% in the experiment with Candida albicans and -49.42% in the experiment on Cryptococcus neoformans.

For `COC(=O)c1ccc(S)cc1`, the figures for the Inhibition in the experiment with Klebsiella pneumoniae, with Candida albicans and in the experiment with Cryptococcus neoformans were -1.57%, 2.97% and -49.69%, respectively.

In general, Inhibition refers to the relative decrease from the control value, in per cent.
